This is an account of results in PubChem BioAssay.

Each structure is given as a SMILES string. A number with no mark means an inactive call.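 The calls were made as follows: active = inhibition at or above 50% relative to wild type and mutant plate controls; inactive = inhibition below 50%.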 Peptide text beside a SMILES is read from it. * marks the point of attachment. Cbz = O=C(OCc1ccccc1)*

The inhibition is the change of the read-out against control, counted positive when it falls.

This assay can be described thus: loss of swimming-algae plug formation – whole organism, Chlamydomonas reinhardtii, WT vs cilia-less mutant, absorbance, 96-well, primary screen (AID 463189).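 Also: 0% = wild type cc124 cells in DMSO and 100% = ciliumless bld1 mutant cells.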 Conditions: Chlamydomonas reinhardtii gravitaxis, OD600 absorbance, 2 days; at 10 µM; active compounds read high.
On to `NC/C=C\C(=O)O`, for which the inhibition was 3.63%.
The value for `Fc1ccc(CN(C2=NCCN2)c2c(Cl)cccc2Cl)cc1` was -0.588%; that for `COc1cccc(OC)c1OCCNCC1COc2ccccc2O1` (centres undefined) was 0.114%.
As for `Cc1cccc(C)c1OCC(C)N` (centres undefined), the figure is 7.46%; as for `CO/N=C(\C(=O)N[C@@H]1C(=O)N2C(C(=O)O)=C(CSc3nc(=O)c(O)nn3C)CSC12)c1csc(N)n1` (some centres undefined), 7.64%; as for `C#C[C@]1(O)CC[C@H]2[C@@H]3CCC4=Cc5oncc5CC4(C)[C@H]3CCC21C` (some centres undefined), 4.97%.
As for `CC1=C(C(=O)O)N2C(=O)[C@@H](NC(=O)C(N)C3=CCC=CC3)[C@H]2SC1` (some centres undefined), the figure is 6.7%.
In the case of `Cn1cc(C2=C(c3ccc(Cl)cc3Cl)C(=O)NC2=O)c2ccccc21`, the inhibition is -0.155%.
The value for `CN=C(N)NCCC[C@H](N)C(=O)O` was 3.39%; that for `Cn1c(=O)c2[nH]c(-c3ccccc3)nc2n(C)c1=O` was -0.378%; that for `N=C1Sc2ccccc2C2=NCCCN12` was 9.36%.
Take `COc1cc(Cc2cnc(N)nc2N)cc(OC)c1OC`: the inhibition is 0.332%.
The value for `O=c1cc(-c2ccc(O)cc2)oc2cc(O)cc(O)c12` was 14.8%; that for `O=c1[nH]c2cc([N+](=O)[O-])c([N+](=O)[O-])cc2[nH]c1=O` was 5.09%; that for `NC(=O)c1ncn([C@@H]2O[C@H](CO)[C@@H](O)[C@H]2O)c1O` was 13.2%.
As for `CN(C(=O)CCCOc1ccc2[nH]c(=O)ccc2c1)C1CCCCC1`, the inhibition is 3.15%.
On to `CC(C)C[C@H]1C(=O)N2CCC[C@H]2[C@]2(O)O[C@](NC(=O)[C@@H]3C=C4c5cccc6[nH]c(Br)c(c56)C[C@H]4N(C)C3)(C(C)C)C(=O)N12`, for which the inhibition was 9.22%.
On to `NNc1nncc2ccccc12`, for which the inhibition was -2.73%.
For the compound `CCN(CC)CCCC(C)Nc1c2ccc(Cl)cc2nc2ccc(OC)cc12` (centres undefined), the inhibition is 16.9%.
Regarding `NCCS`, the inhibition was 8.28%.
Turning to `CC(C)=CCC/C(C)=C/CC/C(C)=C/CSc1ccccc1C(=O)O`, the inhibition was -8.73%.
As for `O=c1ccc2c(OCCCCc3ccccc3)c3ccoc3cc2o1`, the figure is 10.5%; as for `N=C(N)SCCc1cccc(CCSC(=N)N)c1`, 2.04%.
As for `CCCCNc1c(C(=O)OCC)c(C)nc2c1cnn2CC`, the figure is 8.88%; as for `CN1CCc2cc(Cl)c(O)cc2[C@@H](c2ccccc2)C1`, 5.1%; as for `Cc1ccc(=O)n(-c2ccccc2)c1`, 4.35%.
The value for `CCCCS(=N)(=O)CC[C@H](N)C(=O)O` (some centres undefined) was -0.592%; that for `O=c1c(O)c(-c2cc(O)c(O)c(O)c2)oc2cc(O)cc(O)c12` was 9.46%.
For the compound `O=c1[nH]cc(F)c(=O)[nH]1`, the inhibition was 2.19%.
Take `C=C[C@H]1CN2CCC1C[C@H]2[C@H](O)c1ccnc2ccc(OC)cc12` (some centres undefined): the inhibition was -14.7%.
As for `CN(C)CCC=C1c2ccccc2C=Cc2ccccc21`, the figure is 12.9%.
As for `CC(O)C(O)[C@H]1CNc2nc(N)[nH]c(=O)c2N1` (some centres undefined), the figure is 6.73%.
As for `Cc1cc(O)c2c(c1)C(=O)c1cc(O)cc(O)c1C2=O`, the figure is -10.7%; as for `NCCS(=O)(=O)O`, 8.8%.
In the case of `C=CCN1CCc2cc(O)c(O)cc2C(c2ccccc2)C1` (centres undefined), the inhibition is 8.31%.
As for `CCCCCN(CCCCC)C(=O)C(CCC(=O)O)NC(=O)c1ccc(Cl)c(Cl)c1` (centres undefined), the figure is -0.994%; as for `COc1cc(C(O)CO)ccc1O` (centres undefined), 1.74%; as for `COC(=O)[C@H](NC(=O)c1cc(-c2ccccc2)nc2ccccc12)c1ccccc1`, 1.92%.
Take `CC(C)[C@H](NC(=O)OCc1ccccc1)C(=O)N[C@H](C=O)Cc1ccccc1` (Cbz-Val-Phe-aldehyde): the inhibition is 6.09%.
